From PubChem BioAssay
DT40 TDP1 no CPT: qHTS for Inhibitors of human tyrosyl-DNA phosphodiesterase 1 (TDP1): qHTS in cells in absence of CPT; DT40 Tdp1-/- hTDP1 cells, no CPT, ATP luminescence, 48 h; Potency, µM (doses to about 46.2 µM), hits mostly inhibitors; 15% of 420,000 active; AID 686978, 2013; note: nearly all actives have a fitted effect of over 55% in size
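Luminescent ATP content (CellTiter-Glo) served as the growth readout. Knockout chicken DT40 cells expressing human TDP1 were exposed to compounds without camptothecin for a minimum 48 hr at 37 °C.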
Gal4-VP16 FLuc: VP16 counterscreen qHTS for inhibitors of ROR gamma transcriptional activity; Potency, µM (top dose mostly 53.6 µM), actives largely listed as inhibitors; 3.5% of 310,000 active; Drosophila S2 Gal4-VP16 UAS-luciferase, luminescence, 20 h;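 note: Gal4-VP16 expression switched on by copper sulfate through the metallothionein promoter; nearly all actives have a fitted effect of over 50% in size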
IL1B secr inh: qHTS for Inhibitors of Inflammasome Signaling: IL-1-beta AlphaLISA Primary Screen; 4.7% of 360,000 active; AID 743279, 2014; THP-1 LPS/ATP IL-1B secretion, AlphaLISA, 16 h; stronger effect = lower value; activity change, % at 57.5 µM; in the data active = activity change below about -50%; inconclusive = mostly about -30% to -49%
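Secreted IL-1B measured by AlphaLISA bead assay after 16 h compound exposure of THP-1 cells; compounds (final up to 57.5 uM) added 1 h before LPS (250 ng/mL) and ATP (1.25 mM) stimulation; lower signal means less secretion.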
ELG1 DNA repair: qHTS screen for small molecules that inhibit ELG1-dependent DNA repair in human embryonic kidney (HEK293T) cells expressing luciferase-tagged ELG1 | HEK293T ELG1-luciferase reporter, luminescence, 16 h; DNA damage induced by 5-fluorouridine | Potency, µM (top dose mostly 46.1 µM), actives largely listed as inhibitors | 2.3% of 330,000 active | AID 504467, 2011; note: nearly all actives have a fitted effect of over 55% in size
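5-Fluorouridine DNA damage + compound/DMSO, 2,000 cells/well, 16 h, 37 °C/5% CO2. ONE-Glo, 30 min RT, luminescence. Readout = decrease in reporter signal.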
TDP1 cell CPT: qHTS for Inhibitors of human tyrosyl-DNA phosphodiesterase 1 (TDP1): qHTS in cells in presence of CPT; Potency, µM (top dose mostly 46.2 µM), usual class: inhibitors; chicken DT40 Tdp1-/-;hTDP1 cells + 20 nM CPT, ATP luminescence, 48 h; 12% of 420,000 active; note: nearly all actives have a fitted effect of over 55% in size
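Cell growth measured by CellTiter-Glo luminescence after a minimum 48 h, 37 C compound exposure with 20 nM CPT in Tdp1-knockout DT40 cells stably expressing hTDP1, seeded 400/well; qHTS titration format.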
RORg inh: qHTS for inhibitors of ROR gamma transcriptional activity. Potency, µM (doses to about 53.6 µM), usual class: inhibitors. Drosophila S2 Gal4-RORgamma UAS-luciferase reporter, 20 h. AID 2551, 2010. 5.4% of 310,000 active. Nuclear receptor ROR-gamma (Mus musculus), P51450; note: nearly all actives have a fitted effect of over 60% in size
Target sequence (P51450 whole entry, looked up, the tested form may be a part): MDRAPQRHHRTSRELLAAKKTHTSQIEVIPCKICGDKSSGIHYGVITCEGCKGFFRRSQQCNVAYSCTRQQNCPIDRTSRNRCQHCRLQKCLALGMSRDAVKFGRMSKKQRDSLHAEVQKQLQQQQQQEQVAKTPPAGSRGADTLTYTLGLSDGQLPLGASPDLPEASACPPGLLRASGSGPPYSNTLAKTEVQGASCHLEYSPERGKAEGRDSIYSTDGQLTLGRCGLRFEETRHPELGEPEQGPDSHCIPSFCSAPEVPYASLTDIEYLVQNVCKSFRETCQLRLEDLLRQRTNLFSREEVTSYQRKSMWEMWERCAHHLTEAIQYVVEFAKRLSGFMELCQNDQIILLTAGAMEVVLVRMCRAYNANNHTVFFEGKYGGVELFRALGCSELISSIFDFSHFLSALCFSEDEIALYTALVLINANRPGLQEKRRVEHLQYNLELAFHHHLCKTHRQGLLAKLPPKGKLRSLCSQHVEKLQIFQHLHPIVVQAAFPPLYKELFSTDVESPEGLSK
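Luciferase reporter read in Schneider cells carrying Gal4-RORγ (mouse) and UAS-Photinus luciferase; cells given compound 1 h before 700 uM copper sulfate induction, then incubated 20 h at ambient temperature.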
Numbers stand for hits; [ ] = another dose, or the depositor's remark. Only some compounds are listed: those with a hit (about 21% of all), similar ones and a draw of the others. Unless noted, calls come from the whole dose curve; as a rule, active = well fitted curve in the direction sought with a large enough effect; inconclusive = small, poorly fitted or top-dose-only effect, or another doubt; inactive = no such curve, though single readings can be large; an effect the other way counts as inactive or inconclusive.

Screening CCCCCC(=O)NC(=S)Nc1ccccc1C(=O)OC returned DT40 TDP1 no CPT inactive, Gal4-VP16 FLuc inconclusive, IL1B secr inh inactive, TDP1 cell CPT inactive and RORg inh 14µM.
`Cc1cccc(N2CCN(C(=O)COc3ccc4c(c3)CCC4)CC2C)c1` (stereo not given) gave DT40 TDP1 no CPT inconclusive, IL1B secr inh inactive, ELG1 DNA repair inactive and TDP1 cell CPT inconclusive.
Screening CN(Cc1ccccc1)C(=O)COC(=O)CNS(=O)(=O)c1ccc2ccccc2c1 returned DT40 TDP1 no CPT inactive, IL1B secr inh inactive, ELG1 DNA repair inconclusive and TDP1 cell CPT inactive.
O=C1c2ccccc2C(=O)C1(CO)c1ccc(OC(F)F)cc1 was read as DT40 TDP1 no CPT inactive, Gal4-VP16 FLuc inconclusive, IL1B secr inh inactive, ELG1 DNA repair inconclusive, TDP1 cell CPT inactive and RORg inh inconclusive.
Screening CCN(c1ccccc1)S(=O)(=O)c1ccc(NC(=O)c2cc(=O)c3ccc(C)c(C)c3o2)cc1 returned DT40 TDP1 no CPT 12µM and TDP1 cell CPT 10µM.
CCOC(=O)c1sc(NC(=S)NC(=O)c2cccc(OC)c2)nc1C was read as DT40 TDP1 no CPT inactive, Gal4-VP16 FLuc inconclusive, IL1B secr inh inactive, ELG1 DNA repair inactive, TDP1 cell CPT inactive and RORg inh 8.9µM.
`CCCCn1c(N)c(N(CC(C)C)C(=O)c2ccc(Br)s2)c(=O)[nH]c1=O` gave DT40 TDP1 no CPT inactive, Gal4-VP16 FLuc inactive, IL1B secr inh inactive, ELG1 DNA repair inactive, TDP1 cell CPT inactive and RORg inh inactive.
For CC(=O)c1c(O)cc(C)n(Nc2nc(C)cc(C)n2)c1=O the results were DT40 TDP1 no CPT inconclusive, Gal4-VP16 FLuc inactive, IL1B secr inh inactive, ELG1 DNA repair inactive, TDP1 cell CPT 18.4µM and RORg inh inactive.
For Cc1cc(F)ccc1NC(=O)C1CCCN(c2nnc(-n3c(C)ccc3C)s2)C1 (stereo not given) the results were DT40 TDP1 no CPT 16.4µM and TDP1 cell CPT 20.6µM.
O=C(COc1ccccc1F)Nc1ccc2nc(SCC(=O)N3CCc4ccccc43)sc2c1 was read as DT40 TDP1 no CPT 5.2µM and TDP1 cell CPT 7.3µM.
For Cc1ccc2oc(=O)n(CCOc3ccccc3)c2c1 the results were DT40 TDP1 no CPT inactive, Gal4-VP16 FLuc inactive, IL1B secr inh inactive, ELG1 DNA repair inconclusive, TDP1 cell CPT inactive and RORg inh inactive.
For C=C1[C@@H](O)[C@H](CC(C)C)N(Cc2ccccc2Br)S1(=O)=O the results were DT40 TDP1 no CPT 18µM, IL1B secr inh inconclusive and TDP1 cell CPT 5µM.
`COc1cc(OC)cc(C(=O)Nn2cc(C(=O)N3CCN(C)CC3)c3ccccc3c2=O)c1` gave DT40 TDP1 no CPT inactive, Gal4-VP16 FLuc inactive, IL1B secr inh inactive, ELG1 DNA repair inactive, TDP1 cell CPT inactive and RORg inh inactive.
Cc1nc2nc(SCC(=O)N3CCOCC3)nn2c(C)c1Cc1c(F)cccc1Cl was read as DT40 TDP1 no CPT inconclusive, IL1B secr inh inactive, ELG1 DNA repair inactive, TDP1 cell CPT inactive and RORg inh inactive[0.365 µM].
Cc1cc(N2CCN(C(=O)c3ccco3)CC2)n2nc(C)c(-c3ccccc3)c2n1 was read as DT40 TDP1 no CPT 23.1µM, Gal4-VP16 FLuc inactive, IL1B secr inh inconclusive, ELG1 DNA repair inconclusive, TDP1 cell CPT 23.1µM and RORg inh inactive.
For CC(Oc1ccccc1F)C(=O)NNC(=O)Cc1ccc(S(=O)(=O)N2CCOCC2)s1 (stereo not given) the results were DT40 TDP1 no CPT inactive, IL1B secr inh inactive and TDP1 cell CPT inconclusive.
For COc1ccccc1C(=O)NCCNc1nc2cc(C)cc(C)c2cc1C#N the results were DT40 TDP1 no CPT 18µM, Gal4-VP16 FLuc inactive, IL1B secr inh inconclusive, ELG1 DNA repair 9.2µM, TDP1 cell CPT inconclusive and RORg inh inactive.
For CN(C)C(CNC(=O)c1cc(-c2ccco2)nc2ccccc12)c1ccccc1 (stereo not given) the results were DT40 TDP1 no CPT inactive, IL1B secr inh inactive, ELG1 DNA repair inconclusive and TDP1 cell CPT inactive.
`COc1ccc(-c2nn(-c3ccccc3)cc2CNC[C@H]2O[C@@H](n3cnc(C(N)=O)n3)[C@H](O)[C@@H]2O)cc1` gave DT40 TDP1 no CPT inactive, IL1B secr inh inconclusive and TDP1 cell CPT inactive.
CC1(C)Oc2ccc3ccc(=O)oc3c2/C(=C/NCCN/C=C2\C(=O)C(C)(C)Oc3ccc4ccc(=O)oc4c32)C1=O was read as Gal4-VP16 FLuc inactive, ELG1 DNA repair 8.2µM and RORg inh inactive.
`CC1(C)CC[C@]2(C(=O)O)CC[C@]3(C)C(=CC[C@@H]4[C@@]5(C)CC[C@H](O)C(C)(C)[C@@H]5CC[C@]43C)[C@@H]2C1` gave DT40 TDP1 no CPT 23µM, Gal4-VP16 FLuc inactive, IL1B secr inh inactive, ELG1 DNA repair inconclusive, TDP1 cell CPT inconclusive and RORg inh inactive.
For Cc1ccccc1NC(=O)C1CCCN(c2nnc(N3CCCC3=O)s2)C1 (stereo not given) the results were DT40 TDP1 no CPT inactive, Gal4-VP16 FLuc inactive, IL1B secr inh inactive, ELG1 DNA repair inactive, TDP1 cell CPT inactive and RORg inh inactive.
For COc1cc(C(=O)N[C@H](C(=O)OCC(=O)NC2CCCCCC2)C(C)C)cc(OC)c1OC the results were DT40 TDP1 no CPT inactive, IL1B secr inh inactive, ELG1 DNA repair inconclusive and TDP1 cell CPT inconclusive.
CN(C)c1ccc(CNC(=O)C2Cc3c(-c4cccc(C(N)=O)c4)ccnc3O2)cc1 (stereo not given) was read as DT40 TDP1 no CPT 23µM, IL1B secr inh inactive and TDP1 cell CPT inconclusive.
For O=C(CSc1nc2ccccc2c(=O)n1Cc1ccco1)NCc1ccco1 the results were DT40 TDP1 no CPT inconclusive, Gal4-VP16 FLuc inconclusive, IL1B secr inh inactive, ELG1 DNA repair inactive, TDP1 cell CPT inconclusive and RORg inh inactive.
For CNc1ncnc2c1ncn2[C@H]1CN(Cc2cccnc2)C[C@@H](CO)O1 the results were DT40 TDP1 no CPT inactive, IL1B secr inh inactive and TDP1 cell CPT inactive.
CCc1nc(SCC(=O)Nc2ccccc2OC)c2c(C)c(C)sc2n1 was read as DT40 TDP1 no CPT 21µM, Gal4-VP16 FLuc inactive, IL1B secr inh inconclusive, ELG1 DNA repair inconclusive, TDP1 cell CPT inconclusive and RORg inh inactive.
Cc1noc(C)c1S(=O)(=O)N(C)C[C@H]1Oc2ccc(NC(=O)Cc3ccccc3)cc2C(=O)N([C@H](C)CO)C[C@@H]1C was read as DT40 TDP1 no CPT inactive, IL1B secr inh inactive, ELG1 DNA repair inactive and TDP1 cell CPT inactive.
O=C(Cn1cc2ccccc2n1)N1CCOc2ccc(C(O)C3CCCCC3)cc2C1 (stereo not given) was read as DT40 TDP1 no CPT inconclusive and TDP1 cell CPT inactive[9.04 µM].
